From PubChem BioAssay (Tox21)
The source made the active and inactive calls. Entries that show only a call come without a potency. Calls follow the shape of the dose curve; as a rule, active = well fitted activation curve with a large enough effect in the repeat runs; inconclusive = weak or mixed curves; inactive = flat fitted curve, though single readings scatter.

Experiment: A CellTox Green Cytotoxicity Assay to monitor cytotoxicity in HepG2 cells - 0 hour (AID 1224882); also: nearly all actives have a fitted effect of over 35% in size
Settings: CellTox Green fluorescence; series mostly up to 76.8 µM
Method in brief: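 Read-out is fluorescence of a cyanine dye excluded from live cells that stains DNA of dead HepG2 cells, with signal proportional to cytotoxicity. Plates were read at 0, 8, 16, 24, 32 and 40 h after compound addition.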

| SMILES | Potency |
| --- | --- |
| CC(C)NC(C)C | inactive |
| CCOP(=S)(OCC)O/N=C(\C#N)c1ccccc1 | inactive |
| Cc1ccc2c(c1N)C(=O)c1ccccc1C2=O | inactive |
| O=S(=O)(Oc1ccc(Cl)cc1)c1ccc(Cl)cc1 | inactive |
| COP(=S)(OC)Oc1ccc([N+](=O)[O-])cc1 | inactive |
| OCC(O)CO | inactive |
| CCOCN(C(=O)CCl)c1c(C)cccc1CC | inactive |
| C=CC(=O)OCCO | inactive |
| Nc1ccc(-c2ccc(N)c(N)c2)cc1N | inactive |
| c1ccc(-c2cccc(-c3ccccc3)c2)cc1 | inactive |
| Brc1ccc(Oc2cc(Br)c(Br)cc2Br)c(Br)c1 | inactive |
| O=Cc1ccco1 | inactive |
| NNC(=S)NN | inactive |
| CCCCCCCCC(=O)NCc1ccc(O)c(OC)c1 | inactive |
| CCOc1cc(C=O)ccc1O | inactive |
| CCCCNC(=O)n1c(NC(=O)OC)nc2ccccc21 | inactive |
| Cc1cc(C)cc(C)c1 | inactive |
